Assay results published in article PMC7862700, “An all-to-all approach to the identification of sequence-specific readers for epigenetic DNA modifications on cytosine”.

Experiments:
Test in all cases: DAPPL (digital affinity profiling via proximity ligation, sequencing); 10 mM Tris-HCl pH 7.5, 50 mM NaCl, 1 mM DTT, 4% glycerol, room temperature, 30 min; GST-TFs on glutathione beads, 16-mer random dsDNA library, 0.1% formaldehyde crosslink after washing; high values mean tight binding
FEV = biological target: T1, FEV (Homo sapiens, UniProt Q99581 1-238); conditions: protein: recombinant; tags: N-terminal GST; dsDNA, one strand shown
T1 sequence: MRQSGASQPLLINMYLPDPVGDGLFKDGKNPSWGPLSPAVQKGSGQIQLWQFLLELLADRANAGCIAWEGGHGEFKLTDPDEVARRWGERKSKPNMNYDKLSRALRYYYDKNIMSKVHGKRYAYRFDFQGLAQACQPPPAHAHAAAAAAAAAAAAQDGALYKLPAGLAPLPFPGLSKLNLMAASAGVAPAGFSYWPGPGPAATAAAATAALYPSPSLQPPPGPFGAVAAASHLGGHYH
Summary of the method: (§1)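 After expression in yeast as GST fusions, human transcription factors were bound to glutathione beads, DNA-barcoded and mixed with a tag-only sample. The pools were incubated with 200 nmole of a 16-mer random double-stranded DNA library in Tris/NaCl/DTT/glycerol buffer (30 min, room temperature), washed and crosslinked with 0.1% formaldehyde. Proximity ligation with BsaI/T4 ligase ran for 1 h at 37 °C, before PCR amplification and sequencing on an Illumina NextSeq500. Binding signal is a hexamer's read frequency for a factor divided by its frequency for the tag-only sample.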

ETV5 = ETV5 (Homo sapiens, UniProt P41161 1-510); conditions: protein: recombinant; tags: N-terminal GST; dsDNA, one strand shown
Sequence of ETV5 (P41161 whole entry): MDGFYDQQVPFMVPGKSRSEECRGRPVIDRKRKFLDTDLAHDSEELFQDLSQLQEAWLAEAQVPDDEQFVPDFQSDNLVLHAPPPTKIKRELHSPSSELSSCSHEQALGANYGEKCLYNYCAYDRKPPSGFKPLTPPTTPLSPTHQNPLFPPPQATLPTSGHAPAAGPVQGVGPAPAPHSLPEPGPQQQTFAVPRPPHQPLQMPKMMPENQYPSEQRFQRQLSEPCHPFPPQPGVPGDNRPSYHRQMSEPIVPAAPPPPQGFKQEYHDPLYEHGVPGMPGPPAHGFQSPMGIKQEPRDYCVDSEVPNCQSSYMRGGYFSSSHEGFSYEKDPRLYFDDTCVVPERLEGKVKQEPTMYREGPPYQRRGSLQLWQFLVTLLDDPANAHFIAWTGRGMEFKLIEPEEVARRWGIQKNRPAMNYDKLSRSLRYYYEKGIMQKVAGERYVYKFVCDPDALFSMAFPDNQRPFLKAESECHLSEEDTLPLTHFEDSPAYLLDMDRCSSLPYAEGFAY
Summary of the method: as §1

HSF1 = HSF1 (Homo sapiens, UniProt Q00613 1-529); conditions: protein: recombinant; tags: N-terminal GST; chain copies: 3; dsDNA, one strand shown
Sequence of HSF1 (Q00613 whole entry): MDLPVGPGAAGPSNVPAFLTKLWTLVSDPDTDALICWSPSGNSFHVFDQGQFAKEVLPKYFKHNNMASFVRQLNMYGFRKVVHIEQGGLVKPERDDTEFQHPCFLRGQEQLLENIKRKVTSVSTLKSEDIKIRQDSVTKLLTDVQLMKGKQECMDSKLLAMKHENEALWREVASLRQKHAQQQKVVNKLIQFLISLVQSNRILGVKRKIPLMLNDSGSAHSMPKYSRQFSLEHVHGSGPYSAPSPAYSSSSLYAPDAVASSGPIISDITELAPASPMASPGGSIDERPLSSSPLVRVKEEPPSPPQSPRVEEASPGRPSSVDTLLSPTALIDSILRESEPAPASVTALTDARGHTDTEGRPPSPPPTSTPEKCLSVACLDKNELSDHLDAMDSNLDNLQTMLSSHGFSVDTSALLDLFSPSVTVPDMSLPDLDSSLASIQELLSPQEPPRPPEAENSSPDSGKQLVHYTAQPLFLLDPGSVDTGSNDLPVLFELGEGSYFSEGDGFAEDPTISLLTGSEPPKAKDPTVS
Summary of the method: as §1

SPIC = biological target: T2, SPIC (Homo sapiens, UniProt Q8N5J4 1-248); conditions: protein: recombinant; tags: N-terminal GST; dsDNA, one strand shown
T2 sequence: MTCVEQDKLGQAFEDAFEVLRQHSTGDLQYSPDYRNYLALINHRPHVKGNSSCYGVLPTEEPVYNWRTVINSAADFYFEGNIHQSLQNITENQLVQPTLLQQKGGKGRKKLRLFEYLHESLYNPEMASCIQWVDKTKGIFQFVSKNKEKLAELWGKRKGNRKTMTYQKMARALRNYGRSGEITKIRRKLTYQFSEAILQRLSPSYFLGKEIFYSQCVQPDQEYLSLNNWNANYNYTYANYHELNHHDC
Summary of the method: as §1

ELF4 = ELF4 (Homo sapiens, UniProt Q99607 1-663); conditions: protein: recombinant; tags: N-terminal GST; dsDNA, one strand shown
Sequence of ELF4 (Q99607 whole entry): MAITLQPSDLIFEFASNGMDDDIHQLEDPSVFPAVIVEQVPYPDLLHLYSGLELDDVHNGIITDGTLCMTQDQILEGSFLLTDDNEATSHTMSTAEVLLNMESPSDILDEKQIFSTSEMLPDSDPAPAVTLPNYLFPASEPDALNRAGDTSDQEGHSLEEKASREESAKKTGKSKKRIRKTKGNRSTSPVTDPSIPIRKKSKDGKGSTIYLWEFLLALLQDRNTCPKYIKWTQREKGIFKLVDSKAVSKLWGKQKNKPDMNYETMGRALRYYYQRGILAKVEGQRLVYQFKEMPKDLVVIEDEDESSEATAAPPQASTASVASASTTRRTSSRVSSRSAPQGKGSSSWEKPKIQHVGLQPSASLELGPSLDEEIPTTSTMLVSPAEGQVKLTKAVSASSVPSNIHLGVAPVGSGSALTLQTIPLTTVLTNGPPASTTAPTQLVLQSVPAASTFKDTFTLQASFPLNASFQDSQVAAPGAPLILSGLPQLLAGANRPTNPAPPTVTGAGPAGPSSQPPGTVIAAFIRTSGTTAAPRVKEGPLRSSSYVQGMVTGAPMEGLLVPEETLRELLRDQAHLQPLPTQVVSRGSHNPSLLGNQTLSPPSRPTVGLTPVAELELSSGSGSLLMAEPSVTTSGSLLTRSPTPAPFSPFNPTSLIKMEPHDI
Summary of the method: as §1

ELK4 = biological target: T3, ELK4 (Homo sapiens, UniProt P28324-2 1-405); conditions: protein: recombinant; tags: N-terminal GST; dsDNA, one strand shown
T3 sequence: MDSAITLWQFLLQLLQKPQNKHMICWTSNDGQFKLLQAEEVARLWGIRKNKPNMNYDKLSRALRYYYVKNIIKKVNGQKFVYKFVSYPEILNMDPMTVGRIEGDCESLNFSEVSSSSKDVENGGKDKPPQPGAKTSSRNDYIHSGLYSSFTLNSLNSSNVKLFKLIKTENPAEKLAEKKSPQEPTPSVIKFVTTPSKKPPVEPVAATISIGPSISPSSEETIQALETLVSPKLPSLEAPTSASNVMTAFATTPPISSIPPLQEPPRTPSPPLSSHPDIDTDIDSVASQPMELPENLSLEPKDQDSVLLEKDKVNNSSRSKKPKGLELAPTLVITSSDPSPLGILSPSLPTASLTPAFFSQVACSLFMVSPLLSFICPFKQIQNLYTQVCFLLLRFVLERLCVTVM
Summary of the method: as §1

ETV2 = biological target: T4, ETV2 (Homo sapiens, UniProt O00321 1-342); conditions: protein: recombinant; tags: N-terminal GST; dsDNA, one strand shown
T4 sequence: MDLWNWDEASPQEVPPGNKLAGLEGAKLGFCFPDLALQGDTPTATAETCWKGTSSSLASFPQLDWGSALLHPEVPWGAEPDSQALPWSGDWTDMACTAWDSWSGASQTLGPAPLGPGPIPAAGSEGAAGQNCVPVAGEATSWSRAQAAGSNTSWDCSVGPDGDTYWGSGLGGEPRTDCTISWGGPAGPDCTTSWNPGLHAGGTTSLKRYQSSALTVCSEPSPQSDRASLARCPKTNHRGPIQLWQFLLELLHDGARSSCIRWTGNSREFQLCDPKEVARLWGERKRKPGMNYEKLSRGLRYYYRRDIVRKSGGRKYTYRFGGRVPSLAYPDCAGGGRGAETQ
Summary of the method: as §1

ELF3 = biological target: T5, ELF3 (Homo sapiens, UniProt P78545 1-371); conditions: protein: recombinant; tags: N-terminal GST; dsDNA, one strand shown
T5 sequence: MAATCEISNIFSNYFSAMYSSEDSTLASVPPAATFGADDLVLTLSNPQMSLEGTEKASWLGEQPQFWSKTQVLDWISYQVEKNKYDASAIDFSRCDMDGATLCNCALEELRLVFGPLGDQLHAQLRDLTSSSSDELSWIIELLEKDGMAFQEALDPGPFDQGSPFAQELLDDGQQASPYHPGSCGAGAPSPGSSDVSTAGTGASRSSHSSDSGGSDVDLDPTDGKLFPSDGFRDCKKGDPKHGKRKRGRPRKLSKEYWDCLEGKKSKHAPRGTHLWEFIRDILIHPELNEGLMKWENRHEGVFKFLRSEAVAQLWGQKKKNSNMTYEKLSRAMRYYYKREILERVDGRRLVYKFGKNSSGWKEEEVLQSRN
Summary of the method: as §1

CRX = CRX (Homo sapiens, UniProt O43186 1-299); conditions: protein: recombinant; tags: N-terminal GST; dsDNA, one strand shown
Sequence of CRX (O43186 whole entry): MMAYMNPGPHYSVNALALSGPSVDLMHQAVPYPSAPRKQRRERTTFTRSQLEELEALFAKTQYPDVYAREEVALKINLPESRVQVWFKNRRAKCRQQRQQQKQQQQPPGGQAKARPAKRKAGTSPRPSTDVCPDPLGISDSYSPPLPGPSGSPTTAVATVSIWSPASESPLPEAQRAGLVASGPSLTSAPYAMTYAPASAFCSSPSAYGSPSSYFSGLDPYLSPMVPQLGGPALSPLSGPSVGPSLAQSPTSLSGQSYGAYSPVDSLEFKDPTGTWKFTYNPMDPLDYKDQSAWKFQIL
Summary of the method: as §1

ETV1 = ETV1 (Homo sapiens, UniProt P50549 1-477); conditions: protein: recombinant; tags: N-terminal GST; dsDNA, one strand shown
Sequence of ETV1 (P50549 whole entry): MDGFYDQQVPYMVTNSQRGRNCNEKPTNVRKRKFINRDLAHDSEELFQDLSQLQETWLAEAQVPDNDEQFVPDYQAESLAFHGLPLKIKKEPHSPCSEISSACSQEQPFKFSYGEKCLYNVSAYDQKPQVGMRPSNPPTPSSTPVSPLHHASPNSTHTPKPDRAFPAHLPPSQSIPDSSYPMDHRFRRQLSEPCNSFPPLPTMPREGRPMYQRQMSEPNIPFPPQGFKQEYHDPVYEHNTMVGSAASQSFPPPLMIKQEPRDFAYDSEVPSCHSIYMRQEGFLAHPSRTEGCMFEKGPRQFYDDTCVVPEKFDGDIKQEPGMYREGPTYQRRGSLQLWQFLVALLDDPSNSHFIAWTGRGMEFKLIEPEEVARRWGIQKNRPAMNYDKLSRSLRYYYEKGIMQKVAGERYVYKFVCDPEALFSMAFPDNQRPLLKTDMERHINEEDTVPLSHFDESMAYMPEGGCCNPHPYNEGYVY
Summary of the method: as §1

| Sequence | binding signal (FEV) | binding signal (ETV5) | binding signal (HSF1) | binding signal (SPIC) | binding signal (ELF4) | binding signal (ELK4) | binding signal (ETV2) | binding signal (ELF3) | binding signal (CRX) | binding signal (ETV1) |
| --- | --- | --- | --- | --- | --- | --- | --- | --- | --- | --- |
| TGTTTT | 1.24 fold enrichment (6-mer frequency, TF over GST control) | 1.42 fold enrichment (6-mer frequency, TF over GST control) | 1.21 fold enrichment (6-mer frequency, TF over GST control) | 1.36 fold enrichment (6-mer frequency, TF over GST control) | 1.37 fold enrichment (6-mer frequency, TF over GST control) | 1.35 fold enrichment (6-mer frequency, TF over GST control) | 1.38 fold enrichment (6-mer frequency, TF over GST control) | 1.33 fold enrichment (6-mer frequency, TF over GST control) | 1.23 fold enrichment (6-mer frequency, TF over GST control) | 1.29 fold enrichment (6-mer frequency, TF over GST control) |
| TCACCA | 1.16 fold enrichment (6-mer frequency, TF over GST control) | 1.12 fold enrichment (6-mer frequency, TF over GST control) | 1.01 fold enrichment (6-mer frequency, TF over GST control) | 1.19 fold enrichment (6-mer frequency, TF over GST control) | 1.25 fold enrichment (6-mer frequency, TF over GST control) | 1.21 fold enrichment (6-mer frequency, TF over GST control) | 1.32 fold enrichment (6-mer frequency, TF over GST control) | 1.39 fold enrichment (6-mer frequency, TF over GST control) | 1.04 fold enrichment (6-mer frequency, TF over GST control) | 1.13 fold enrichment (6-mer frequency, TF over GST control) |
| TTTACT | 1.41 fold enrichment (6-mer frequency, TF over GST control) | 1.44 fold enrichment (6-mer frequency, TF over GST control) | 1.69 fold enrichment (6-mer frequency, TF over GST control) | 1.44 fold enrichment (6-mer frequency, TF over GST control) | 1.5 fold enrichment (6-mer frequency, TF over GST control) | 1.66 fold enrichment (6-mer frequency, TF over GST control) | 1.29 fold enrichment (6-mer frequency, TF over GST control) | 1.65 fold enrichment (6-mer frequency, TF over GST control) | 1.95 fold enrichment (6-mer frequency, TF over GST control) | 1.48 fold enrichment (6-mer frequency, TF over GST control) |
| TTTTTG | 1.33 fold enrichment (6-mer frequency, TF over GST control) | 1.42 fold enrichment (6-mer frequency, TF over GST control) | 1.24 fold enrichment (6-mer frequency, TF over GST control) | 1.39 fold enrichment (6-mer frequency, TF over GST control) | 1.45 fold enrichment (6-mer frequency, TF over GST control) | 1.5 fold enrichment (6-mer frequency, TF over GST control) | 1.51 fold enrichment (6-mer frequency, TF over GST control) | 1.44 fold enrichment (6-mer frequency, TF over GST control) | 1.31 fold enrichment (6-mer frequency, TF over GST control) | 1.48 fold enrichment (6-mer frequency, TF over GST control) |
| CCTCAG | 1.21 fold enrichment (6-mer frequency, TF over GST control) | 1.12 fold enrichment (6-mer frequency, TF over GST control) | 1.07 fold enrichment (6-mer frequency, TF over GST control) | 1.17 fold enrichment (6-mer frequency, TF over GST control) | 1.3 fold enrichment (6-mer frequency, TF over GST control) | 1.4 fold enrichment (6-mer frequency, TF over GST control) | 1.37 fold enrichment (6-mer frequency, TF over GST control) | 1.35 fold enrichment (6-mer frequency, TF over GST control) | 1.15 fold enrichment (6-mer frequency, TF over GST control) | 1.13 fold enrichment (6-mer frequency, TF over GST control) |
| CACGTT | 1.26 fold enrichment (6-mer frequency, TF over GST control) | 1.3 fold enrichment (6-mer frequency, TF over GST control) | 1.11 fold enrichment (6-mer frequency, TF over GST control) | 1.33 fold enrichment (6-mer frequency, TF over GST control) | 1.31 fold enrichment (6-mer frequency, TF over GST control) | 1.29 fold enrichment (6-mer frequency, TF over GST control) | 1.36 fold enrichment (6-mer frequency, TF over GST control) | 1 fold enrichment (6-mer frequency, TF over GST control) | 1.08 fold enrichment (6-mer frequency, TF over GST control) | 1.21 fold enrichment (6-mer frequency, TF over GST control) |
| TCCGCC | 1.88 fold enrichment (6-mer frequency, TF over GST control) | 1.69 fold enrichment (6-mer frequency, TF over GST control) | 1.04 fold enrichment (6-mer frequency, TF over GST control) | 1.69 fold enrichment (6-mer frequency, TF over GST control) | 1.55 fold enrichment (6-mer frequency, TF over GST control) | 1.45 fold enrichment (6-mer frequency, TF over GST control) | 1.48 fold enrichment (6-mer frequency, TF over GST control) | 1.6 fold enrichment (6-mer frequency, TF over GST control) | 1.05 fold enrichment (6-mer frequency, TF over GST control) | 1.59 fold enrichment (6-mer frequency, TF over GST control) |
| ATCCCC | 1.44 fold enrichment (6-mer frequency, TF over GST control) | 1.37 fold enrichment (6-mer frequency, TF over GST control) | 1.78 fold enrichment (6-mer frequency, TF over GST control) | 1.37 fold enrichment (6-mer frequency, TF over GST control) | 1.37 fold enrichment (6-mer frequency, TF over GST control) | 1.44 fold enrichment (6-mer frequency, TF over GST control) | 1.39 fold enrichment (6-mer frequency, TF over GST control) | 1.53 fold enrichment (6-mer frequency, TF over GST control) | 2.37 fold enrichment (6-mer frequency, TF over GST control) | 1.43 fold enrichment (6-mer frequency, TF over GST control) |
